{"source": "PubChem BioAssay (EPA / NIEHS)", "note": "Activity calls are given as the source filed them. How the source made its calls: active means hit-call score of the fitted dose curve at least 0.9, where 1 is the maximum; inactive means score below 0.9."}
{"experiment": "BSK_SAg_Proliferation: Cell Proliferation Assessment in the BioMAP Diversity Plus: SAg Assay (AID 2283095);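 further: relative cell number as total protein by SRB absorbance in sub-confluent culture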", "details": "primary human HUVEC with PBMC", "procedure,_shortened": "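Human umbilical vein endothelial cells co-cultured with peripheral blood mononuclear cells; total protein measured by sulforhodamine B staining (0.1% SRB after 10% TCA fixation), absorbance at 560 nm, at 96 h. Bidirectional fit against DMSO baseline.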"}
{"compound": "CCCCCCCCc1ccc(O)cc1", "AC50": "19.3 µM (active)"}
{"compound": "COc1cc(OC)nc(NC(=O)NS(=O)(=O)c2ncccc2C(=O)N(C)C)n1", "outcome": "inactive"}
{"compound": "Nc1cccc2ccccc12", "outcome": "inactive"}
{"compound": "O=[N+]([O-])c1ccc(O)c([N+](=O)[O-])c1", "outcome": "inactive"}
{"compound": "CC12CC1(C)C(=O)N(c1cc(Cl)cc(Cl)c1)C2=O", "note": "(configuration not stated)", "outcome": "inactive"}
{"compound": "CCOP(=S)(OCC)Oc1nc(Cl)c(Cl)cc1Cl", "AC50": "34.4 µM (active)"}
{"compound": "CCOP(=S)(OCC)SCSP(=S)(OCC)OCC", "AC50": "20 µM (active)"}
{"compound": "O=C(Nc1ccc2[nH]ccc2c1)c1cc2cc(F)ccc2n1Cc1cccc(F)c1", "AC50": "6.62 µM (active)"}
{"compound": "NC(=O)O", "outcome": "inactive"}
{"compound": "COP(=S)(OC)Oc1ccc(Sc2ccc(OP(=S)(OC)OC)cc2)cc1", "AC50": "28.8 µM (active)"}
{"compound": "CCCCCCCCC(=O)NCc1ccc(O)c(OC)c1", "outcome": "inactive"}
{"compound": "C=CC(=O)OCCCCCC(C)C", "outcome": "inactive"}
{"compound": "CC(=O)[O][Hg][c]1ccccc1", "AC50": "0.259 µM (active)"}
{"compound": "O=C1C2(Cl)C3(Cl)C4(Cl)C(Cl)(Cl)C5(Cl)C3(Cl)C1(Cl)C5(Cl)C24Cl", "note": "(configuration not stated)", "AC50": "4.64 µM (active)"}
{"compound": "COC[C@H](C)N(C(=O)CCl)c1c(C)csc1C", "outcome": "inactive"}
{"compound": "ClC1(Cl)C2(Cl)C3(Cl)C4(Cl)C(Cl)(Cl)C5(Cl)C3(Cl)C1(Cl)C5(Cl)C24Cl", "note": "(configuration not stated)", "outcome": "inactive"}
{"compound": "CCCCC(CC)CO[N+](=O)[O-]", "note": "(configuration not stated)", "outcome": "inactive"}
{"compound": "Cn1sc(Cl)cc1=O", "AC50": "6.46 µM (active)"}
{"compound": "CC(C)c1ccc(CO)cc1", "outcome": "inactive"}
{"compound": "Oc1ccc(-c2ccccc2)cc1", "outcome": "inactive"}
{"compound": "CCC(=O)C(CC(C)N(C)C)(c1ccccc1)c1ccccc1", "note": "(configuration not stated)", "outcome": "inactive"}
{"compound": "O=C(OC1CCCCC1)c1ccccc1C(=O)OC1CCCCC1", "AC50": "17.3 µM (active)"}
{"compound": "CC(C)(C)CC(C)(C)c1ccc(O)cc1", "AC50": "5.84 µM (active)"}
{"compound": "CC(C)(C)c1cc(O)ccc1O", "AC50": "1.94 µM (active)"}
{"compound": "CC(=O)C(Cl)C(=O)N(C)C", "note": "(configuration not stated)", "AC50": "20 µM (active)"}
{"compound": "OCc1ccco1", "AC50": "26.7 µM (active)"}
{"compound": "COP(=S)(OC)Oc1c(Cl)cc(C)cc1Cl", "AC50": "31.6 µM (active)"}
{"compound": "Oc1cccc2cccnc12", "AC50": "4.71 µM (active)"}
{"compound": "O=S(=O)(c1ccc(Cl)cc1)c1ccc(Cl)cc1", "outcome": "inactive"}
{"experiment": "BSK_SAg_SRB: Viability Assessment in the BioMAP Diversity Plus: SAg Assay (AID 2283096);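 further: cells read one day after compound addition; hits may be either gain or loss of signal compared with DMSO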", "details": "primary human HUVEC with PBMC", "procedure,_shortened": "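Total protein by sulforhodamine B staining, 24 h after dosing, in HUVEC–PBMC co-culture; DMSO-referenced bidirectional fitting.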"}
{"compound": "COc1cc(OC)nc(NC(=O)NS(=O)(=O)c2ncccc2C(=O)N(C)C)n1", "outcome": "inactive"}
{"compound": "CC12CC1(C)C(=O)N(c1cc(Cl)cc(Cl)c1)C2=O", "note": "(configuration not stated)", "outcome": "inactive"}
{"compound": "CCOP(=S)(OCC)Oc1nc(Cl)c(Cl)cc1Cl", "outcome": "inactive"}
{"compound": "NC(=O)O", "outcome": "inactive"}
{"compound": "COP(=S)(OC)Oc1ccc(Sc2ccc(OP(=S)(OC)OC)cc2)cc1", "outcome": "inactive"}
{"compound": "C=CC(=O)OCCCCCC(C)C", "outcome": "inactive"}
{"compound": "COC[C@H](C)N(C(=O)CCl)c1c(C)csc1C", "outcome": "inactive"}
{"compound": "ClC1(Cl)C2(Cl)C3(Cl)C4(Cl)C(Cl)(Cl)C5(Cl)C3(Cl)C1(Cl)C5(Cl)C24Cl", "note": "(configuration not stated)", "outcome": "inactive"}
{"compound": "CCCCC(CC)CO[N+](=O)[O-]", "note": "(configuration not stated)", "outcome": "inactive"}
{"compound": "CC(C)c1ccc(CO)cc1", "outcome": "inactive"}
{"compound": "Oc1ccc(-c2ccccc2)cc1", "outcome": "inactive"}
{"compound": "CCC(=O)C(CC(C)N(C)C)(c1ccccc1)c1ccccc1", "note": "(configuration not stated)", "outcome": "inactive"}
{"compound": "O=C(OC1CCCCC1)c1ccccc1C(=O)OC1CCCCC1", "AC50": "20.9 µM (active)"}
{"compound": "CC(C)(C)CC(C)(C)c1ccc(O)cc1", "AC50": "11.3 µM (active)"}
{"compound": "CC(C)(C)c1cc(O)ccc1O", "AC50": "15.3 µM (active)"}
{"compound": "CC(=O)C(Cl)C(=O)N(C)C", "note": "(configuration not stated)", "outcome": "inactive"}
{"compound": "COP(=S)(OC)Oc1c(Cl)cc(C)cc1Cl", "outcome": "inactive"}
{"compound": "O=S(=O)(c1ccc(Cl)cc1)c1ccc(Cl)cc1", "outcome": "inactive"}
